In PubChem BioAssay AID651815 (National Center for Advancing Translational Sciences (NCATS), 2012):
About 1,100 (52%) of roughly 2,100 compounds were called active. Not shown: some 29% with an inconclusive outcome. Calls come from the whole dose curve; as a rule, active = well fitted inhibition curve with a large enough effect; inconclusive = small, poorly fitted or top-dose-only effect; inactive = no such curve, though single readings can be large or run the other way. The set was probably picked from earlier hits. Some of the results follow.

Target: DNA dC->dU-editing enzyme APOBEC-3F (Homo sapiens) (UniProt Q8IUX4)
Test: qHTS for inhibitors of Vif-A3F interactions: Cherry picks counterscreen; note: nearly all actives have a fitted effect of over 65% in size
Conditions: HeLa A3F-eYFP/Vif cells, eYFP fluorescence, 24 h; series mostly up to 46.1 µM
Procedure, shortened: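 HeLa cells stably expressing A3F-eYFP and Vif, cultured overnight, then treated 24 h at 37 degrees C with compounds at several concentrations; yellow fluorescence (488 nm Ex/500-530 nm Em) imaged on Acumen; MG132 positive control.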
Potency is the fitted concentration of half-maximal effect.

Chain of DNA dC->dU-editing enzyme APOBEC-3F (Homo sapiens) (Q8IUX4 whole entry, looked up): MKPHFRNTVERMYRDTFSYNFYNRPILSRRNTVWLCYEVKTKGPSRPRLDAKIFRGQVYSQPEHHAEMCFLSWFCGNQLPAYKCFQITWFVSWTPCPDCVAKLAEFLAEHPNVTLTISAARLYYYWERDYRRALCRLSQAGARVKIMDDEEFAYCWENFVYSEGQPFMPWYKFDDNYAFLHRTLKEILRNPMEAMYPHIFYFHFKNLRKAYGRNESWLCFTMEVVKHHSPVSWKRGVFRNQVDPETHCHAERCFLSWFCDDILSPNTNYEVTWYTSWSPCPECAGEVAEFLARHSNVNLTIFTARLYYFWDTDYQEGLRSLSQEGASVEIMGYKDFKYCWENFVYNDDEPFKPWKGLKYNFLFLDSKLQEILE

Row | SMILES | Potency
1 | N#C/C(=C\c1cccc(O)c1)c1nc2ccccc2o1 | 7.9 µM (active)
2 | CCN1/C(=C\C=C(C(C)=O)C(C)=O)Sc2ccccc21 | 14.6 µM (active)
3 | CC(=O)c1cc(NC(=O)c2ccc(C)cc2)c(=O)oc1/C=C/N(C)C | 11.6 µM (active)
4 | O=C(c1ccccc1)C1C(=O)c2ccccc2C1=O | inactive
5 | COc1cc2c3nnc(-c4ccc(F)cc4)c-3cn(Cc3ccc(C)cc3)c2cc1OC | 15.8 µM (active)
6 | NC(=O)CSc1nc2c(sc3ccccc32)c(=O)n1CCCC(=O)NCC1CCCO1 (centres undefined) | inactive
7 | COc1ccc(-c2ccc3c(c2)S(=O)(=O)c2cccc(C(=O)NCCOc4ccccc4)c2C3=O)cc1OC | 14 µM (active)
8 | Cc1ccc(NC(=O)/C(C#N)=C\c2ccc(-c3ccc(Cl)cc3)o2)c(C)c1 | 13 µM (active)
9 | COC(=O)C1C2CC3c4[nH]c5cc(OC)ccc5c4CCN3CC2CC(OC2CCCCO2)C1OC (centres undefined) | inactive
10 | CCCn1c(CN2CCN(C(=O)OCC)CC2)nc2cc(NC(=O)C(C)C)ccc21 | 12.5 µM (active)
11 | CC(=O)c1ccc2cccc3c2c1N=CN3C | 12.5 µM (active)
12 | ClCc1nc2ccccc2n1Cc1ccccc1 | 18.4 µM (active)
13 | Cc1ccc2nc(/C(C#N)=C\c3ccc([N+](=O)[O-])o3)[nH]c2c1 | 10.3 µM (active)
14 | CN1/C(=C\C=C(C#N)C#N)C(C)(C)c2ccccc21 | 16.4 µM (active)
15 | Cc1sc2nc(SCC(=O)N3CCOCC3)[nH]c(=O)c2c1-c1ccccc1 | inactive
16 | O=C(NCc1ccccc1Cl)c1cccc2c1C(=O)c1ccc(-c3ccc(OC(F)(F)F)cc3)cc1S2(=O)=O | 16.4 µM (active)
17 | O=C1OCC2=C1C(c1ccc3c(c1)OCO3)c1cc3c(cc1O2)OCO3 (centres undefined) | 1.25 µM (active)
18 | COc1ccc(OC)c(C2CC(=O)c3c([nH]c(C(=O)OCC4CCCO4)c3C)C2)c1 (centres undefined) | 12.5 µM (active)
19 | COc1cccc(C2=CC(c3ccccc3)n3nnnc3N2)c1 (centres undefined) | 1.98 µM (active)
20 | CC1CCN(c2ccc3c(c2)S(=O)(=O)c2cccc(C(=O)NCc4cccc(F)c4)c2C3=O)CC1 | 14 µM (active)

Row | SMILES | Potency
21 | CC(C)CN(CC(C)C)S(=O)(=O)c1ccc(C(=O)Nc2sc3c(c2C(N)=O)CCN(C(C)C)C3)cc1 | 20.6 µM (active)
22 | COc1cc(/C=C(\C#N)c2nc3ccccc3[nH]2)ccc1OCc1ccccc1F | 16.4 µM (active)
23 | CCN(CCCN(C)C)c1ccc(/C=C/c2ccnc3ccccc23)cc1 | 20.6 µM (active)
24 | Cc1ccc2c(c1C)NC(=O)CC(c1ccccc1O)=N2 | inactive
25 | Cc1cc(NC(=O)CSc2nc3c(C)cccc3cc2C#N)no1 | 6.51 µM (active)
26 | COc1cccc(/C(O)=C/c2nc3ccc(C(=O)NCCc4cccc(C)c4)cc3[nH]c2=O)c1 | 16.4 µM (active)
27 | O=C(N/N=C/c1cccs1)c1n[nH]c2c1CCC2 | 6.27 µM (active)
28 | CN(C)c1ccc(/C=C/c2nccc3ccccc23)cc1 | 20.6 µM (active)
29 | Cc1ccsc1/C=N\NC(=O)c1n[nH]c2c1CCC2 | 3.96 µM (active)
30 | CCS(=O)(=O)Nc1cccc(C2=NN(C(=O)c3ccco3)C(c3ccco3)C2)c1 (centres undefined) | 11.2 µM (active)
31 | N#C/C(=C\c1ccc(Cl)cc1)c1nc2ncccc2[nH]1 | 15.8 µM (active)
32 | C/C(CC(=O)NCc1ccc(Cl)cc1)=N\NC(=O)COc1ccc(C)cc1Br | 15.8 µM (active)
33 | COc1ccc(C)c(Cn2c(-c3nonc3N)nc3ccccc32)c1 | 1.58 µM (active)
34 | COc1ccccc1N1C(=O)c2cccc3c(C(=O)O)ccc(c23)C1=O | inactive
35 | CCOC(=O)Cn1c(=O)c(-c2cc(Br)ccc2N)nc2ccccc21 | 11.6 µM (active)
36 | CN1C(=O)/C(=C/c2ccccc2OCc2ccc(F)cc2)N(C)C1=S | inactive
37 | COc1ccc(Nc2nc3cc(C)ccc3cc2C#N)cc1 | 14.6 µM (active)
38 | N#Cc1cc2ccccc2nc1SCc1ccccn1 | 16.4 µM (active)
39 | CCOC(=O)c1c(C)nc2sc(C(=O)Nc3ccc(OC)cc3)c(N)c2c1-c1ccc(OC)cc1 | 2.8 µM (active)
40 | CN1/C(=C\C=C2/SC(=S)NC2=O)C(C)(C)c2ccccc21 | 3.96 µM (active)

Row | SMILES | Potency
41 | COc1cc(/C=C(\C#N)c2nc3ccccc3s2)ccc1OCC(=O)Nc1ccccc1 | 15.8 µM (active)
42 | O=[N+]([O-])c1ccc(N/N=C/c2sc(N3CCOCC3)nc2-c2ccccc2)c(S(=O)(=O)Nc2ccccc2Cl)c1 | 5.8 µM (active)
43 | CN1C2CCC1/C(=C/c1cccn1C)C(=O)/C2=C\c1cccn1C | 18.4 µM (active)
44 | C/C(=N/NC(N)=S)c1ccc(Br)s1 | inactive
45 | N#Cc1c(C(F)(F)F)cc(-c2cccs2)nc1SCC(=O)Nc1cccc(Cl)c1 | inactive
46 | Cc1ccc2ccc3cc(C(=O)Nc4ccc(C)c(F)c4)nc3c2[nH]1 | 18.4 µM (active)
47 | CCOc1ccc(NC(=O)Cn2c(=O)n(Cc3ccc(C(=O)NCc4ccc(C)cc4)cc3)c(=O)c3ccccc32)cc1 | 14.6 µM (active)
48 | Clc1ccc(/C=N/NC2=Nc3cccc4cccc2c34)cc1 | 18.4 µM (active)
49 | CC(=O)c1cccc(-c2ccnc3c2CC(C(=O)NCc2ccco2)O3)c1 (centres undefined) | 1.98 µM (active)
50 | CN(C)c1ccc2nc3c(=O)[nH]c(=O)nc-3n(CC(O)C(O)C(O)CO)c2c1 (centres undefined) | 6.51 µM (active)
51 | Cc1ccc2c(c1)sc(-c1ccc(N(C)C)cc1)[n+]2C | 14.6 µM (active)
52 | COc1ccc(-c2cnc3c(NC=O)cc(-c4ccccc4)cn23)cc1OC | 1.77 µM (active)
53 | CCCCCCc1cc2cc(-c3nnc(-c4ccccc4)o3)c(=O)oc2cc1O | 3.53 µM (active)
54 | COc1ccc2c(C)cc(SCC(=O)N(C)C3CCS(=O)(=O)C3)nc2c1 (centres undefined) | inactive
55 | CCOC(=O)c1c(-c2ccc(C)cc2)csc1NC(=O)/C(C#N)=C/c1ccc(O)c(OC)c1 | inactive
56 | O=C1S/C(=C\c2ccc(N3CCOCC3)o2)C(=O)N1c1ccccc1 | 3.53 µM (active)
57 | COc1cccc(Nc2nc(Nc3ccc(Cl)c(C(=O)O)c3)nc(C)c2[N+](=O)[O-])c1 | inactive
58 | CNC(=S)N/N=C/c1ccc(N2CCOCC2)s1 | inactive
59 | S=C(NCc1ccco1)Nc1ccc(Cl)cn1 | inactive
